According to PubChem BioAssay:

Assay: growth suppression of yeast trafficking mutant, preliminary HTS, modulators of trafficking downstream of Golgi apparatus project, 1536-format plate, OD 615 nm (AID 637)
Conditions: yeast transport mutant growth, absorbance 615 nm, 18 h; active compounds read high; in the data active means inhibition above about 30%; inactive means the rest

inhibition, inactive:
O=C(CS(=O)(=O)c1cn(Cc2ccc(Cl)cc2)c2ccccc12)N1CCCC1 1%
O=c1c2cc(N3CCOCC3)ccc2[nH]c(=S)n1CCCN1CCCC1 6.89%
CCOC(=O)c1[nH]c(C)c(C(=O)Nc2ccc(C)c(Cl)c2)c1C -2.7%
CSc1nnc(-c2nnc(SC)n2-c2ccccc2)n1-c1ccccc1 6.77%
COc1ccc(C(=O)NCc2ccccc2OC)cc1 -3.17%
CCOC(=O)c1[nH]c(C)c(C(=O)N2CCN(C(=O)c3ccco3)CC2)c1C -0.48%
O=C(O)c1oc2ccccc2c1-n1cccc1 0.16%
Cc1nn(-c2ccc(F)cc2)c(C)c1NS(=O)(=O)c1ccc(Cl)cc1 -2.79%
O=C(CSc1nnc(-c2ccccc2)c(-c2ccccc2)n1)N1CCOCC1 -5.48%
O=C(NCCCNC(=O)c1ccccn1)c1ccccn1 -3.49%
Cn1c(=O)c2[nH]c(NCC3CCCO3)nc2n(-c2ccccc2)c1=O (stereo unspecified) 3.67%
CCOC(=O)c1c(C)[nH]c(C=Nc2ccccc2)c1O 11.4%
COc1ccc(-n2c(SCc3ccc(C#N)cc3)nnc2-c2ccccn2)cc1 -5.56%
O=C(O)c1ccc2c(c1)N(Cc1ccccc1F)C(=O)c1ccccc1S2=O (stereo unspecified) 4.43%
Cc1onc(-c2ccccc2Cl)c1C(=O)Nc1cccc(-c2cn3cccnc3n2)c1 -1.82%
COc1cc(OC)cc(C(=O)NCCN2CCOCC2)c1 -4.36%
